Tau fil binding = binders of human tau filaments; Potency, µM (doses to about 57.1 µM), for the others: at the highest dose activity change, negative = inhibition; recombinant tau filaments, thioflavin S fluorescence, 15 h; filaments grown with octadecylsulfate alongside compound; 2% of 71,000 active; AID 596;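 note: % is set by controls: 0 for no effect and ±100 for the full control effect; actives lower thioflavin S fluorescence by blocking filaments or displacing dye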
Target sequence (P10636 whole entry, looked up): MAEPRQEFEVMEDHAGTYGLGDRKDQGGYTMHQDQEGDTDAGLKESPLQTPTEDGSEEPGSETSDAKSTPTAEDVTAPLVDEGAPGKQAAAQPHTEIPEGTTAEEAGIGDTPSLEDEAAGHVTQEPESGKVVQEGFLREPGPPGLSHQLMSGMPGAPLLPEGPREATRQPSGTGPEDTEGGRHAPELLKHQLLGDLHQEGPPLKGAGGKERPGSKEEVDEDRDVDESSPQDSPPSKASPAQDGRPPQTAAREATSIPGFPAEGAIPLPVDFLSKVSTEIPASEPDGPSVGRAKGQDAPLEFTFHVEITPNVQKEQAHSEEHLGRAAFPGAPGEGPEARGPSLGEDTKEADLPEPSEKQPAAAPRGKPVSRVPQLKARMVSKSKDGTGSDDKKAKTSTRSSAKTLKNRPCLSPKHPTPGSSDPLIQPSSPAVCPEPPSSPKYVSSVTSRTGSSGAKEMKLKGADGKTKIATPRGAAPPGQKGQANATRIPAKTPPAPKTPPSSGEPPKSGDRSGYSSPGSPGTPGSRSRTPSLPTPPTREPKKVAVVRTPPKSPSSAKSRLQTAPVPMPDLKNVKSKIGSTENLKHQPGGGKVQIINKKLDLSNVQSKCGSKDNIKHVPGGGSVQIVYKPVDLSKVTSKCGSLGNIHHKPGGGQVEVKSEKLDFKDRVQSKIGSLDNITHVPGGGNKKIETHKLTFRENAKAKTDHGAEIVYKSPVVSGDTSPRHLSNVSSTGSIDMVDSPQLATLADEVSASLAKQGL
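Thioflavine S fluorescence (ex 450, em 510 nm) reports filaments formed from 1 uM human tau plus 30 uM ODS over 15 h at 37 C (10 mM HEPES pH 7.4, 100 mM NaCl, 5 mM DTT); compounds displacing dye or blocking filaments lower signal.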
Bst PK mod = modulators of Bacillus stearothermophilus pyruvate kinase; purified pyruvate kinase, luminescence ATP production; ribose 5-phosphate activator present at AC10; Potency, µM; 1.2% of 51,000 active; AID 361; in the data active = potency below about 11 µM; inconclusive = mostly about 12 µM to 25 µM;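 the screen sought inhibitors and activators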;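 note: scaled between full activation by ribose 5 phosphate and full inhibition by luteolin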
FLuc inh = blocks Photinus pyralis firefly luciferase activity. AID 411. 2.2% of 72,000 active. Potency, µM (highest dose often 57.1 µM), without a hit: at the highest dose activity change, negative = inhibition, actives largely listed as inhibitors. purified firefly luciferase, luminescence, 8 min; note: % is set by controls: 0 for no effect and ±100 for the full control effect; nearly all actives have a fitted effect of over 40% in size
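Inhibition of light generation by firefly luciferase from ATP and luciferin was profiled with concentration-response curves per sample, ATP held at 10 uM within the enzyme's linear range. Plates were read by luminescence after an 8-minute ambient incubation.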
ERK AVP inh = inhibitors of vasopressin-stimulated ERK signaling pathway. HEK293-V1b, vasopressin-stimulated pERK AlphaScreen. Potency, µM (top dose mostly 57.5 µM), without a hit: top-dose activity, negative = inhibition, actives largely listed as inhibitors. 0.99% of 72,000 active; note: % is set by controls: 0 for no effect and ±100 for the full control effect; nearly all actives have a fitted effect of over 55% in size
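Overnight-seeded V1b-HEK293 cells in 1% FBS got compound, then vasopressin (25 nM final, 5 min, 37C), then lysis buffer. AlphaScreen detection of phospho-ERK; activity normalized to basal and full-stimulation controls.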
HEK293 cAMP ctrl = raises cAMP in parental HEK293 cells, TSHR agonist counter-screen; Potency, µM (top dose mostly 57.1 µM), inactives show at the top dose activation, actives largely listed as activators; 2.5% of 73,000 active; parental HEK293 CNG cAMP sensor, membrane potential fluorescence; note: % of control where 0% means no effect; nearly all actives have a fitted effect of over 55% in size
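Parental HEK 293 cells stably expressing a modified CNG channel (no TSHR) report cAMP rise as membrane depolarization. Membrane potential dye with 100 uM RO 20-1724 was loaded for 60 min at room temperature, then compound added for 30 min; fluorescence read at 590 nm.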
TSHR ag = TSH receptor (human) agonism; HEK293-CNG-TSHR cells (CNG channel as cAMP sensor), membrane potential dye, cAMP; Potency, µM (highest dose often 57.1 µM), inactives show at the top dose activation, usual class: activators; 0.48% of 73,000 active; active = well fitted activation curve with a large enough effect in the main read-out, with a control signal flat, not every such curve was filed as active; inconclusive = small, poorly fitted or top-dose-only effect, or a change in a side signal; inactive = no such curve, though single readings can be large or run the other way; % of control where 0% means no effect;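 note: the control signal comes from parental cells without the receptor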
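cAMP rise detected as CNG-channel membrane depolarization by fluorescent dye (emission 590 nm), 30 min after compound, following 60 min dye loading containing 100 uM RO 20-1724 at room temperature. Cells: TSHR/CNG HEK 293, with parental CNG HEK 293 as control.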
* marks the source's active call; other numbers are inactive results; i = inactive; ? = inconclusive; . = no result given; [ ] = another dose, or the depositor's remark. Hits are enriched below; roughly 7.2% of the tested compounds scored in any of these assays. Unless noted, calls come from the whole dose curve; as a rule, active = well fitted curve in the direction sought with a large enough effect; inconclusive = small, poorly fitted or top-dose-only effect, or another doubt; inactive = no such curve, though single readings can be large; an effect the other way counts as inactive or inconclusive. Potency is the fitted concentration of half-maximal effect.

SMILES	Tau fil binding	Bst PK mod	FLuc inh	ERK AVP inh	HEK293 cAMP ctrl	TSHR ag
COc1cccc(-c2cn3nc(C)c(C)nc3n2)c1	10µM*	i	13µM*	-24%	-5%	-14%
O=c1c(-c2ccc(F)cc2)nc2cnc(Oc3ccccc3)nc2n1C[C@H]1CCCO1	20µM*	.	-2%[11.4 µM]	-18%	20%	-3%
C=CC[C@@H]1C=C[C@H](O/N=C\[C@@H](C)[C@H](OCc2ccccc2)C(C)C)[C@H](CO)O1	.	.	3%[11.4 µM]	17%[11.5 µM]	14%[11.4 µM]	9%[11.4 µM]
O=C(Nc1cnc2ccccc2c1)c1ccco1	-11%	i	20µM*	-19%	-13%	5%
Cc1ccccc1Nc1nc(CSc2nnc(-c3ccoc3C)n2C)cs1	?	.	25µM*	-13%	26%	.
CC[C@@]1(O)C(=O)COc2c1cc1n(c2=O)Cc2c-1nc1cccc(C(C)C)c1c2[Si](C)(C)C	-24%	.	.	-1%	30%	.
CC1CC(C)CN(C(=O)COC(=O)c2cc3ccccc3cc2O)C1 (stereo not given)	12%	>57	-2%	-7%	32µM*	?
CN(C)c1ccc(-c2cncnc2NCc2cccs2)cc1	-12%	.	0%[2.29 µM]	?	-3%	25%
Cc1ccc(/C=c2\sc3nc(-c4cccnc4)nn3c2=O)cc1	-8%	.	7.9µM*	15%	16%	0%
CN1CCN(C(=O)c2cc3nc(-c4ccccc4)cc(C(F)(F)F)n3n2)CC1	25µM*	>57	2%	-28%	6%	12%
c1ccc(OCc2nc3ccccc3[nH]2)cc1	-7%	.	25µM*	0%	9%	.
CC(=O)c1cccc(NC(=O)c2cc3ccccn3n2)c1	11%	.	3.2µM*	-18%	5%	3%
Cc1cc2c(nc1C)CCCCN2C[C@H](O)CN1CCCc2nc(-c3ccc(Br)cc3)ccc21	.	.	-7%[11.4 µM]	17%[11.5 µM]	11%[11.4 µM]	-8%[11.4 µM]
COc1ccc(C(=O)Nc2ccc3c(c2)nc2n3CCSC2)cc1	?	?	13µM*	-27%	-19%	-32%
C[C@H](CO)NC(=O)[C@@H]1C[C@H]1[C@@H](NP(=O)(c1ccccc1)c1ccccc1)c1ccccc1	-8%	.	.	3%	16µM*	?
CCOC(=O)c1cnc(SCc2nc(N)nc(Nc3ccccc3)n2)nc1N	58%	>57	-14%	-19%	-8%	-8%
C[C@@H]1Cc2ccccc2N1NC(=O)c1ccc(Cl)c(S(N)=O)c1 (stereo not given in full)	17%[25.6 µM]	.	4%[25.5 µM]	-8%[25.7 µM]	-2%[25.6 µM]	-13%[25.6 µM]
Clc1ccc(N2CCN(c3ncnc4c3oc3ccccc34)CC2)cc1	6%	>57	1%	16%	?	?
COc1cccc(C(=O)Nc2c(F)c(F)c(F)c(F)c2F)c1	-4%	>57	3%	6%	18%	.
COc1ccc(-c2nnc(Nc3nc4c(OC)cccc4s3)o2)c(OC)c1	489%	>57	13µM*	18%	-1%	-14%
COc1ccc(C(=O)[C@H]2[C@H]3[C@@H](C(=O)[C@@H]4OC[C@H]3O4)[C@H]3C=Cc4ccccc4N32)c(OC)c1	-18%	.	-10%[11.4 µM]	.	8%	-4%
Cn1c(C(=O)NCc2ccc3c(c2)OCO3)cc2sccc21	6%	>57	-1%	-23%	?	?
Cc1cc(-c2cccs2)n[nH]1	-8%	.	0%	-3%	-1%	2%
C[C@@H]1CCC2[C@](C)(CO)C(O)CC[C@@]2(C)[C@@]12CC[C@](CO)(CCO)O2 (stereo not given in full)	.	.	.	-23%	.	.
CCOc1cc(-c2nc(-c3ccccc3OC)no2)cc(OCC)c1OCC	13%	>57	1%	-2%	29%	9%
SMILES	Tau fil binding	Bst PK mod	FLuc inh	ERK AVP inh	HEK293 cAMP ctrl	TSHR ag
CCOC(=O)C1=C(C)OC(N)=C(C#N)C1c1ccsc1 (stereo not given)	25%	>57	2%	-16%	20µM*	?
CCSc1nnc(C)n1-c1ccc(C(=O)O)cc1	-1%	6.6*	-1%	-13%	-2%	-10%
COc1ccc(-c2noc(-c3ccccc3C(=O)Nc3cccc(OC)c3)n2)cc1	164%	.	?	-13%	13µM*	?
Cc1cc(=O)n2[nH]c(-c3ccc(Cl)cc3)cc2n1	1%	?	16µM*	8%	-15%	-6%
COc1ccc(CN/C(C)=C(/C#N)C(N)=O)cc1OC	4%	>57	-2%	-15%	-2%	13µM*
CN(C)Cc1ccccc1-c1ccc2ncnc(NC3CC3)c2c1	-12%	.	-6%[2.29 µM]	-28%	13%	5%
Cc1onc(-c2ccccc2)c1C(=O)Nc1nc2c(s1)CCCC2	6%	>57	0%	3%	-4%	1%
O=C(Nc1ccc2c(c1)OCO2)c1noc2c1CCCCC2	13%	?	7.9µM*	9%	?	?
COc1ccc(NC(=O)N2CC3(CCN(S(=O)(=O)c4ccccc4)CC3)C2)cc1	-7%	.	-1%[11.4 µM]	3%	1%	-8%
CC(C)[C@@H](CC(=O)N[C@@H]1CCCC[C@H]1C(=O)N[C@H](CC(=O)N[C@@H](CCC(=O)O)CC(=O)O)Cc1c[nH]c2ccccc12)NC(=O)C[C@H](Cc1c[nH]c2ccccc12)NC(=O)[C@@H]1CNCC[C@H]1N	-26%	.	.	.	9%	2%
Cc1ccc(NC2=Nc3ccccc3CS2)cc1	12%	4.1*	4µM*	-18%	-9%	-8%
CCOC(=O)c1cnc(NCc2ccccc2)nc1C	-1%	>57	-3%	-13%	14%	20%
Cn1cc(Cl)c(-c2nc3ccccc3[nH]2)n1	7%	i	25µM*	-4%	5%	1%
CCCNC(=O)c1cc(-c2ccc(OC)cc2)on1	6%	>57	7.9µM*	6%	8%	5%
C=CC[C@@H]1C=C[C@@H](O/N=C2/[C@H]3O[C@@H]3[C@@H](O)[C@H]3[C@H]2CCn2c(=O)n(-c4ccccc4)c(=O)n23)[C@@H](CO)O1	.	.	1%[11.4 µM]	6%[11.5 µM]	-3%[11.4 µM]	3%[11.4 µM]
COC(=O)c1ccccc1NC(=O)C1CC(=O)N(c2ccccc2)C1 (stereo not given)	15%	.	0%	21%	29%	.
COC(=O)[C@@]1(Cc2ccc(F)cc2)[C@H]2c3cc(C(=O)N(C)C)n(Cc4ccccc4)c3C[C@H]2CN1C(=O)c1ccccc1	4%	.	.	17%	10µM*	?

Screening data from PubChem.
